“And” between values parts separate entries of the source, which are not always exact repeats. Identical values can stand only once. The whole screen tested about 5,500 compounds, of which about 2,000 (36%) were called active. Not shown: some 18% with an inconclusive outcome. Cut-off read from the data, not from the text of the source: active = normalized growth mostly below about 0.91 (no sharp cut-off); inconclusive = no clear call, values can overlap the other calls; inactive = mostly above about 0.92. The list shows a part of the results. Where a SMILES comes first, the peptide text is derived from it.
Assay: chemical genetic growth profiling, strain panel (AID 1159580);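 note: tested at 20 µM; growth read once vehicle control cultures reached saturation at 30 °C; 1 = growth at the plate median or of vehicle wells; lower values mean less growth of the strain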
Settings: S. cerevisiae deletion strains, growth OD

Measured: normalized growth

CC(=O)N[C@@H](CC(=O)O)C(=O)N[C@@H](CCC(=O)O)C(=O)O (Ac-Asp-Glu-OH)
inactive: locus YAL013W, strain DEP1, stronger effect = lower value 0.996 | locus YAL021C, strain ccr4, stronger effect = lower value 1 | locus YAL026C, strain drs2, stronger effect = lower value 1.01 | locus YAL030W, strain snc1, stronger effect = lower value 1.01 | locus YBL061C, strain skt5, stronger effect = lower value 1 | locus YBR009C, strain hhf1, stronger effect = lower value 0.969 | locus YBR021W, strain FUR4, stronger effect = lower value 1.02 | locus YBR023C, strain chs3, stronger effect = lower value 1.01 | locus YBR171W, strain sec66, stronger effect = lower value 1 | locus YBR229C, strain ROT2, stronger effect = lower value 1.01 | locus YBR231C, strain swc5, stronger effect = lower value 0.997 | locus YBR279W, strain paf1, stronger effect = lower value 1 | locus YCL011C, strain gbp2, stronger effect = lower value 1 | locus YCL016C, strain dcc1, stronger effect = lower value 0.998 | locus YCL029C, strain bik1, stronger effect = lower value 0.989 | locus YCL061C, strain MRC1, stronger effect = lower value 1 | locus YCL069W, strain vba3, stronger effect = lower value 1 | locus YCR088W, strain abp1, stronger effect = lower value 1 | locus YDL005C, strain med2, stronger effect = lower value 1 | locus YDL035C, strain GPR1, stronger effect = lower value 1.01 | locus YDL040C, strain nat1, stronger effect = lower value 0.998 | locus YDL074C, strain BRE1, stronger effect = lower value 1.03 | locus YDL101C, strain DUN1, stronger effect = lower value 1.03 | locus YDL134C, strain PPH21, stronger effect = lower value 1.02 | locus YDL185W, strain tfp1, stronger effect = lower value 1 | locus YDL192W, strain arf1, stronger effect = lower value 0.996 | locus YDR001C, strain nth1, stronger effect = lower value 1 | locus YDR069C, strain doa4, stronger effect = lower value 1 | locus YDR101C, strain arx1, stronger effect = lower value 0.98 | locus YDR137W, strain rgp1, stronger effect = lower value 1.03 | locus YDR150W, strain NUM1, stronger effect = lower value 1.02 | locus YDR159W, strain sac3, stronger effect = lower value 0.983 | locus YDR162C, strain NBP2, stronger effect = lower value 1.02 | locus YDR195W, strain ref2 0.985 | locus YDR297W, strain sur2, stronger effect = lower value 0.996 | locus YDR318W, strain mcm21, stronger effect = lower value 0.981 | locus YDR334W, strain swr1, stronger effect = lower value 1.01 | locus YDR335W, strain msn5, stronger effect = lower value 1 | locus YDR388W, stronger effect = lower value 0.989 | locus YDR392W, strain spt3, stronger effect = lower value 0.898 | locus YDR502C, strain sam2, stronger effect = lower value 0.989 | locus YEL003W, strain gim4, stronger effect = lower value 1 | locus YEL037C, strain rad23, stronger effect = lower value 1.01 | locus YEL061C, strain CIN8 (second series), stronger effect = lower value 1 | locus YEL061C, strain CIN8, stronger effect = lower value 1.01 | locus YER015W, strain faa2, stronger effect = lower value 1 | locus YER016W, strain bim1, stronger effect = lower value 1 | locus YER110C, stronger effect = lower value 0.987 | locus YER111C, strain swi4, stronger effect = lower value 0.993 | locus YER155C, strain BEM2 (second series), stronger effect = lower value 1.01 | locus YER155C, strain BEM2, stronger effect = lower value 1.01 | locus YER167W, strain BCK2, stronger effect = lower value 1 | locus YFR010W, strain ubp6, stronger effect = lower value 1.01 | locus YGL078C, strain dbp3, stronger effect = lower value 0.993 | locus YGL086W, strain mad1, stronger effect = lower value 0.994 | locus YGL167C, strain pmr1, stronger effect = lower value 0.995 | locus YGL173C, strain kem1, stronger effect = lower value 1.01 | locus YGL227W, strain vid30, stronger effect = lower value 1 | locus YGL240W, strain doc1, stronger effect = lower value 0.987 | locus YGL248W, strain PDE1, stronger effect = lower value 1.02 | locus YGL253W, strain hxk2, stronger effect = lower value 1.02 | locus YGR078C, strain PAC10, stronger effect = lower value 1.01 | locus YGR135W, strain pre9, stronger effect = lower value 0.995 | locus YGR229C, strain SMI1, stronger effect = lower value 1.01 | locus YGR252W, strain gcn5, stronger effect = lower value 0.97 | locus YHR013C, strain ard1, stronger effect = lower value 0.977 | locus YHR027C, strain rpn1, stronger effect = lower value 1.01 | locus YHR030C, strain SLT2, stronger effect = lower value 1.01 and 0.999 | locus YHR079C, strain IRE1 (second series), stronger effect = lower value 0.992 | locus YHR079C, strain IRE1, stronger effect = lower value 0.99 | locus YHR094C, strain hxt1, stronger effect = lower value 0.985 | locus YHR129C, strain ARP1, stronger effect = lower value 1.01 | locus YHR142W, strain chs7, stronger effect = lower value 1.04 | locus YHR200W, strain rpn10, stronger effect = lower value 0.998 | locus YIL066C, strain RNR3, stronger effect = lower value 1.01 | locus YIL073C, strain SPO22, stronger effect = lower value 1 | locus YIL125W, strain kgd1, stronger effect = lower value 0.982 | locus YIR030C, strain dcg1, stronger effect = lower value 0.992 | locus YJL092W, strain hpr5, stronger effect = lower value 1.01 | locus YJL095W, strain BCK1 (second series), stronger effect = lower value 1 | locus YJL095W, strain BCK1, stronger effect = lower value 1.02 and 0.976 | locus YJL115W, strain asf1, stronger effect = lower value 0.999 | locus YJL129C, strain trk1, stronger effect = lower value 1.01 | locus YJL134W, strain LCB3, stronger effect = lower value 1.01 | locus YJL154C, strain vps35, stronger effect = lower value 1 | locus YJL164C, strain tpk1, stronger effect = lower value 1 | locus YJL166W, strain qcr8, stronger effect = lower value 1.01 | locus YJL168C, strain set2, stronger effect = lower value 0.99 | locus YJL187C, strain SWE1 (second series), stronger effect = lower value 1.01 | locus YJL187C, strain SWE1, stronger effect = lower value 1 | locus YJR043C, strain POL32, stronger effect = lower value 1.01 | locus YJR066W, strain TOR1, stronger effect = lower value 0.904

— PubChem BioAssay AID1159580 (chemical genetic matrix, 2015)
